ERa coact inh – blocks coactivator binding to human estrogen receptor alpha | P03372 | TR-FRET ER-alpha LBD / SRC-1 peptide, estradiol-bound | inhibition, % at 25.6 µM | 86,000 tested, 1.7% active; in the data active = inhibition above about 50%;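 also: 0% = receptor plus peptide control and 100% = peptide only without receptor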
Target sequence (P03372 whole entry, looked up, the tested form may be a part): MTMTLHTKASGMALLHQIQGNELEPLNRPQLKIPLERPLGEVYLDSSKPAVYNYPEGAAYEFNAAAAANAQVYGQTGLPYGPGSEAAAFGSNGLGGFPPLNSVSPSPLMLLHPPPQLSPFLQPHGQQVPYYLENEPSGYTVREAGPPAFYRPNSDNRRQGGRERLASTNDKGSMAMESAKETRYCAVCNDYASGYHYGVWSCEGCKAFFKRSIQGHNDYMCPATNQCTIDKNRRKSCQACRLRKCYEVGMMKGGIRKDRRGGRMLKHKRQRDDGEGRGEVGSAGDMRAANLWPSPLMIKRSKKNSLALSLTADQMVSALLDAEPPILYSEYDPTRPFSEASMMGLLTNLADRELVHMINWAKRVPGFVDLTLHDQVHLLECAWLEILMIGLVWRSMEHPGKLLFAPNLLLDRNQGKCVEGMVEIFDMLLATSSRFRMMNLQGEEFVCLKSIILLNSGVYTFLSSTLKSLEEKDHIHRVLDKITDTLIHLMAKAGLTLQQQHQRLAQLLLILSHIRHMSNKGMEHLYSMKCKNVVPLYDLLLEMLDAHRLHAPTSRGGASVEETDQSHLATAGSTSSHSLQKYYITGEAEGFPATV
Smad3 inh – blocks human Smad3 binding to FoxH1 peptide | TR-FRET Smad3/Dy647-FoxH1 peptide binding, europium anti-His | inhibition, % at 25 µM | 88,000 tested, 0.29% active;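 active = compounds that reduce the energy-transfer binding signal between the protein and its labelled peptide by more than half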;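 also: 0% = Smad3 plus labelled peptide maximal FRET and 100% = peptide-only background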
ERb coact inh – blocks coactivator binding to human estrogen receptor beta; Q92731; TR-FRET ER-beta LBD / SRC1-Cy5 peptide binding; receptor agonist-loaded with 1 µM estradiol; inhibition, % at 25.6 µM; 86,000 tested, 1.3% active;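 active = compounds whose percent inhibition of the receptor-coactivator binding signal exceeds about 50% in the single-dose screen, limit read from the data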;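 also: 0% = receptor plus peptide wells without compound and 100% = peptide-only wells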
Plk1 PBD FP – blocks phosphopeptide binding to human Plk1 polo box domain; Plk1 PBD phosphopeptide binding, fluorescence polarization; inhibition, %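 (tested at about 20 µM)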; 97,000 tested, 0.13% active; AID 693; in the data active = inhibition above about 34%, passing the limit was not always enough
PLK1 kinase inh – inhibitors of human PLK1 kinase | inhibition, % at 10 µM | recombinant PLK1 kinase, TR-FRET peptide phosphorylation | P53350 | 97,000 tested, 0.53% active;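 active = inhibition of 50% or more in the single-concentration screen; inactive = inhibition below 50%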;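 also: 0% = DMSO max control and 100% = H-89 dihydrochloride min control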
ERa SRC1 pot – enhances coactivator binding to human estrogen receptor alpha; TR-FRET ERalpha-LBD/SRC-Cy5 coactivator binding, 2 h; 100 = basal binding, no effect; 86,000 tested, 1.3% active; P03372; coactivator binding (% of control), % at 25.6 µM; in the data active = activity above about 200%;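 also: binding measured in presence of low estradiol as agonist stimulus; 0% = peptide alone without receptor and 100% = receptor with peptide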
Active calls of the source: *; [ ] = remark or other dose. Hits are enriched below; roughly 3.3% of the tested compounds scored in any of these assays.

What do the screens show for `CCCN1CCCc2cc(CN)ccc21`?
ERa coact inh: 41.1; Smad3 inh: 53.3*; ERb coact inh: 53.5*[fluorescence artefact?]; Plk1 PBD FP: 17.1; PLK1 kinase inh: -12.5; ERa SRC1 pot: 58.7

What do the screens show for `Cc1ccc(-c2nc(C3CCCN(S(=O)(=O)c4ccc(C)cc4)C3)no2)cc1` (stereo not given)?
ERa coact inh: -0.9; Smad3 inh: 9.4; ERb coact inh: -11.0; Plk1 PBD FP: -27.9; PLK1 kinase inh: 67.0*; ERa SRC1 pot: 99.3

What do the screens show for `COc1ccccc1NC(=O)CSc1nnc(-c2ccccc2)o1`?
ERa coact inh: -0.7; Smad3 inh: 0.0; ERb coact inh: -7.5; Plk1 PBD FP: -7.6; PLK1 kinase inh: 58.1*; ERa SRC1 pot: 92.2

How did O=C(CCCn1c(=S)[nH]c2cc3c(cc2c1=O)OCO3)N1CCN(c2ccc(Cl)cc2)CC1 do in these assays?
ERa coact inh: 66.0*; Smad3 inh: -11.0; ERb coact inh: 27.4; Plk1 PBD FP: 24.4; PLK1 kinase inh: -16.3; ERa SRC1 pot: 73.5

What do the screens show for `Cc1noc(C)c1COc1ccc(C(=O)OCC(=O)Nc2ccc3c(c2)OCO3)cc1`?
ERa coact inh: -7.3; Smad3 inh: 4.7; ERb coact inh: -7.4; Plk1 PBD FP: -16.5; PLK1 kinase inh: -5.3; ERa SRC1 pot: 110.2

How did CC1(C)CCC(=O)N[C@H]1CC(=O)C[C@@H]1NC(=O)CCC1(C)C do in these assays?
Smad3 inh: -1.8

Results for Cc1ccc(N2CCn3c2nc2c3c(=O)n(CCc3ccccc3)c(=O)n2C)cc1 ?
ERa coact inh: 59.7*[fluorescence artefact?]; Smad3 inh: 0.6; ERb coact inh: 49.2; ERa SRC1 pot: 182.5

What do the screens show for `CCN(CC)C(=O)CSc1nc2sc3c(c2c(=O)n1-c1ccc(C)cc1)CC(C)(C)SC3`?
ERa coact inh: -16.6; Smad3 inh: 3.5; ERb coact inh: -15.2; Plk1 PBD FP: 6.2; PLK1 kinase inh: -44.5; ERa SRC1 pot: 245.8*

Results for CNC/C(Cl)=N/S(=O)(=O)c1ccc(C)cc1 ?
Smad3 inh: -1.1

What do the screens show for `OCCSCc1ccccc1`?
Smad3 inh: -8.0

How did COc1cc(Cc2nc3ccc(S(=O)(=O)N4CCOCC4)cc3[nH]2)cc(OC)c1OC do in these assays?
Plk1 PBD FP: -7.6; PLK1 kinase inh: -12.3

How did CCCCCCNC(=O)c1c(N)n(/N=C/c2ccco2)c2nc3ccccc3nc12 do in these assays?
Plk1 PBD FP: 18.5; PLK1 kinase inh: -10.8

How did O=C(Nc1nc(-c2ccc(S(=O)(=O)N3CCCCCC3)cc2)cs1)c1cccs1 do in these assays?
ERa coact inh: -33.5; Smad3 inh: 5.2; ERb coact inh: -4.4; Plk1 PBD FP: 1.5; PLK1 kinase inh: -11.2; ERa SRC1 pot: 570.5*[fluorescence artefact?]

What do the screens show for `c1nc(N2CCOCC2)c2[nH]cnc2n1`?
ERa coact inh: 9.7; Smad3 inh: 10.9; ERb coact inh: 0.4; Plk1 PBD FP: 0.6; PLK1 kinase inh: 63.0*; ERa SRC1 pot: 125.8

What do the screens show for `O=C(Nc1cc(C(F)(F)F)ccc1N1CCCCC1)c1ccco1`?
ERa coact inh: -9.1; Smad3 inh: 1.8; ERb coact inh: 2.3; Plk1 PBD FP: 21.5; PLK1 kinase inh: -5.7; ERa SRC1 pot: 693.0*[fluorescence artefact?]

Results for Cc1ccc(CNC(=O)CCNC(=O)c2ccco2)cc1 ?
ERa coact inh: 1.9; Smad3 inh: 2.6; ERb coact inh: -4.6; Plk1 PBD FP: 8.8; PLK1 kinase inh: -16.6; ERa SRC1 pot: 101.4

How did O=C(Cc1cccc2ccccc12)N/N=C/c1ccc(OC(=O)/C=C/c2ccco2)cc1 do in these assays?
ERa coact inh: 65.4*[fluorescence artefact?]; Smad3 inh: 6.7; ERb coact inh: 47.6; Plk1 PBD FP: 11.4; PLK1 kinase inh: -10.0; ERa SRC1 pot: 88.2

Results for CC1(C)CC2CC(C)(CN2S(=O)(=O)c2cccc(N)c2)C1 (stereo not given) ?
ERa coact inh: -7.7; Smad3 inh: 3.1; ERb coact inh: -0.5; Plk1 PBD FP: -12.4; PLK1 kinase inh: -5.0; ERa SRC1 pot: 237.2*[fluorescence artefact?]

Results for COc1cc(C(=O)Nc2ccc(-c3nc4cc(C)ccc4o3)c(O)c2)cc(OC)c1OC ?
ERa coact inh: 11.1; Smad3 inh: 10.1; ERb coact inh: 16.5; Plk1 PBD FP: -7.3; PLK1 kinase inh: -14.7; ERa SRC1 pot: 245.9*

How did Cc1c(NC(=O)CSc2nnc(-c3cccc(Cl)c3)o2)c(=O)n(-c2ccccc2)n1C do in these assays?
ERa coact inh: -7.7; Smad3 inh: -2.8; ERb coact inh: 1.6; Plk1 PBD FP: 2.3; PLK1 kinase inh: -5.0; ERa SRC1 pot: 108.0

Results for O=C(CSc1ncnc2c1oc1ccccc12)c1cccs1 ?
ERa coact inh: 7.7; Smad3 inh: 0.6; ERb coact inh: 13.4; Plk1 PBD FP: 19.0; PLK1 kinase inh: 4.0; ERa SRC1 pot: 282.9*[fluorescence artefact?]

What do the screens show for `CCOc1ccc2nc(NC(=O)CCC(=O)c3cccs3)sc2c1`?
ERa coact inh: 59.7*[fluorescence artefact?]; Smad3 inh: 4.0; ERb coact inh: 50.9*; Plk1 PBD FP: 0.7; PLK1 kinase inh: -4.6; ERa SRC1 pot: 61.6

How did NNC(=O)c1ccc(OCc2nc3ccccc3[nH]2)cc1 do in these assays?
Smad3 inh: 6.6

Results for COc1cccc(OCC(O)CN2CCC(C)CC2)c1 (stereo not given) ?
Plk1 PBD FP: 14.3; PLK1 kinase inh: -5.5

How did CC1(C)[C@@H](CC(=O)O)CCC[C@H]1CC(=O)O do in these assays?
Smad3 inh: 5.3

How did COc1cccc(-n2nnnc2SCC(=O)c2cc(OC)ccc2OC)c1 do in these assays?
ERa coact inh: 12.5; Smad3 inh: 4.4; ERb coact inh: 25.6; ERa SRC1 pot: 167.1

What do the screens show for `COC(=O)C(/C=N/OCc1ccc([N+](=O)[O-])cc1)NC(=O)c1cccc(Cl)c1` (stereo not given)?
ERa coact inh: 24.5; Smad3 inh: -9.8; ERb coact inh: 20.4; Plk1 PBD FP: -7.4; PLK1 kinase inh: -4.6; ERa SRC1 pot: 395.4*[fluorescence artefact?]

What do the screens show for `COc1ccc(C(=O)CSc2nnc(C3CCCCC3)n2N)c(OC)c1`?
ERa coact inh: 68.2*; Smad3 inh: 1.7; ERb coact inh: 18.4; ERa SRC1 pot: 63.6

How did CCOC(=O)CN(C(=O)CSc1nnc(CNc2ccc(F)cc2)n1CC)c1ccc(F)cc1 do in these assays?
ERa coact inh: -2.6; Smad3 inh: 7.9; ERb coact inh: -7.7; Plk1 PBD FP: 15.2; PLK1 kinase inh: -4.1; ERa SRC1 pot: 222.5*
